Shown are actives, neighbours in structure and some others; about 10% of the full set was active somewhere.
CtBP-E1A inh: qHTS Assay for Inhibitors of the CtBP/E1A Interaction | CtBP / adenovirus E1A interaction (AlphaScreen) | AlphaScreen GST-E1A/His-CtBP binding, 1536-well; active compounds read low | activity change, % (test concentration not listed) | actives 0.49% (n = 340,000); in the data active = activity change below about -65%; inconclusive = mostly about -30% to -63%; also: % is scaled to controls: 0 for no effect and ±100 for the full control effect
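Steps: dispense buffer (Tris pH 8.0, NaCl 300 mM, TCEP 1 mM, BSA, Tween 20); add 5X protein mix (GST-E1A, His-CtBP, 125 nM each); pin 23 nL compound; 2 h at 37 °C, dark; add 5X beads (50 ug/mL); 1 h; read.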
JMJD2A Tudor: qHTS Assay for Inhibitors of JMJD2A-Tudor Domain. actives 4.4% (n = 390,000). AlphaScreen JMJD2A-Tudor / H3K4me3 peptide binding. Potency, µM (doses to about 114 µM), inactives show at the highest dose activity change, negative = inhibition, actives largely listed as inhibitors; also: potency is read from the fitted curve at half-maximal effect; % is scaled to controls: 0 for no effect and ±100 for the full control effect; nearly all actives have a fitted effect of over 50% in size
Six1-Eya2 blk: qHTS Assay for Inhibitors of the Six1/Eya2 Interaction; Homeobox protein SIX1 (Homo sapiens) + Protein phosphatase EYA2 (Homo sapiens), …; AlphaScreen GST-Six1/His-Eya2 binding, biochemical; active compounds read low; activity change, % (concentration not given with the values); actives 0.56% (n = 360,000); in the data active = activity change below about -65%; inconclusive = mostly about -30% to -63%; also: % is scaled to controls: 0 for no effect and ±100 for the full control effect
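Homogeneous AlphaScreen proximity assay pairing GST-Six1 with His-tagged Eya2 (added as 5X mix: 250 nM and 500 nM) in 50 mM Tris pH 8.0, 300 mM NaCl, 1 mM TCEP. Glutathione donor and nickel acceptor beads; 1 h, 37 °C, dark.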
G9a inh: qHTS Assay for Inhibitors of Histone Lysine Methyltransferase G9a | Histone-lysine N-methyltransferase EHMT2 (Homo sapiens), Q96KQ7 | G9a H3K9 monomethylation, AlphaScreen, 2 h | Potency, µM (titrated, usually from 102 µM), for inactives: at the top dose activity, negative = inhibition, most hits filed as inhibitors | actives 8.8% (n = 350,000) | AID 504332, 2011; also: potency is read from the fitted curve at half-maximal effect; % is scaled to controls: 0 for no effect and ±100 for the full control effect; nearly all actives have a fitted effect of over 75% in size
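G9a (20 nM) preincubated 15 min RT with compounds, then 500 nM biotinylated H3K9 peptide and 20 uM SAM added; 2 h RT reaction. Monomethyl-H3K9 product detected by AlphaScreen with anti-H3K9me1 antibody, streptavidin donor and anti-rabbit IgG acceptor beads.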
BAZ2B inh: qHTS Assay for Inhibitors of BAZ2B. Bromodomain adjacent to zinc finger domain protein 2B (Homo sapiens), Q9UIF8. AlphaScreen BAZ2B-H3K14Ac peptide displacement. Potency, µM (series often up to 114 µM), inactives show at the top dose activity change, negative = inhibition, most hits filed as inhibitors. actives 4.4% (n = 360,000); also: potency is read from the fitted curve at half-maximal effect; % is scaled to controls: 0 for no effect and ±100 for the full control effect; nearly all actives have a fitted effect of over 60% in size
Target sequence (Q9UIF8 whole entry, looked up, the tested form may be a part): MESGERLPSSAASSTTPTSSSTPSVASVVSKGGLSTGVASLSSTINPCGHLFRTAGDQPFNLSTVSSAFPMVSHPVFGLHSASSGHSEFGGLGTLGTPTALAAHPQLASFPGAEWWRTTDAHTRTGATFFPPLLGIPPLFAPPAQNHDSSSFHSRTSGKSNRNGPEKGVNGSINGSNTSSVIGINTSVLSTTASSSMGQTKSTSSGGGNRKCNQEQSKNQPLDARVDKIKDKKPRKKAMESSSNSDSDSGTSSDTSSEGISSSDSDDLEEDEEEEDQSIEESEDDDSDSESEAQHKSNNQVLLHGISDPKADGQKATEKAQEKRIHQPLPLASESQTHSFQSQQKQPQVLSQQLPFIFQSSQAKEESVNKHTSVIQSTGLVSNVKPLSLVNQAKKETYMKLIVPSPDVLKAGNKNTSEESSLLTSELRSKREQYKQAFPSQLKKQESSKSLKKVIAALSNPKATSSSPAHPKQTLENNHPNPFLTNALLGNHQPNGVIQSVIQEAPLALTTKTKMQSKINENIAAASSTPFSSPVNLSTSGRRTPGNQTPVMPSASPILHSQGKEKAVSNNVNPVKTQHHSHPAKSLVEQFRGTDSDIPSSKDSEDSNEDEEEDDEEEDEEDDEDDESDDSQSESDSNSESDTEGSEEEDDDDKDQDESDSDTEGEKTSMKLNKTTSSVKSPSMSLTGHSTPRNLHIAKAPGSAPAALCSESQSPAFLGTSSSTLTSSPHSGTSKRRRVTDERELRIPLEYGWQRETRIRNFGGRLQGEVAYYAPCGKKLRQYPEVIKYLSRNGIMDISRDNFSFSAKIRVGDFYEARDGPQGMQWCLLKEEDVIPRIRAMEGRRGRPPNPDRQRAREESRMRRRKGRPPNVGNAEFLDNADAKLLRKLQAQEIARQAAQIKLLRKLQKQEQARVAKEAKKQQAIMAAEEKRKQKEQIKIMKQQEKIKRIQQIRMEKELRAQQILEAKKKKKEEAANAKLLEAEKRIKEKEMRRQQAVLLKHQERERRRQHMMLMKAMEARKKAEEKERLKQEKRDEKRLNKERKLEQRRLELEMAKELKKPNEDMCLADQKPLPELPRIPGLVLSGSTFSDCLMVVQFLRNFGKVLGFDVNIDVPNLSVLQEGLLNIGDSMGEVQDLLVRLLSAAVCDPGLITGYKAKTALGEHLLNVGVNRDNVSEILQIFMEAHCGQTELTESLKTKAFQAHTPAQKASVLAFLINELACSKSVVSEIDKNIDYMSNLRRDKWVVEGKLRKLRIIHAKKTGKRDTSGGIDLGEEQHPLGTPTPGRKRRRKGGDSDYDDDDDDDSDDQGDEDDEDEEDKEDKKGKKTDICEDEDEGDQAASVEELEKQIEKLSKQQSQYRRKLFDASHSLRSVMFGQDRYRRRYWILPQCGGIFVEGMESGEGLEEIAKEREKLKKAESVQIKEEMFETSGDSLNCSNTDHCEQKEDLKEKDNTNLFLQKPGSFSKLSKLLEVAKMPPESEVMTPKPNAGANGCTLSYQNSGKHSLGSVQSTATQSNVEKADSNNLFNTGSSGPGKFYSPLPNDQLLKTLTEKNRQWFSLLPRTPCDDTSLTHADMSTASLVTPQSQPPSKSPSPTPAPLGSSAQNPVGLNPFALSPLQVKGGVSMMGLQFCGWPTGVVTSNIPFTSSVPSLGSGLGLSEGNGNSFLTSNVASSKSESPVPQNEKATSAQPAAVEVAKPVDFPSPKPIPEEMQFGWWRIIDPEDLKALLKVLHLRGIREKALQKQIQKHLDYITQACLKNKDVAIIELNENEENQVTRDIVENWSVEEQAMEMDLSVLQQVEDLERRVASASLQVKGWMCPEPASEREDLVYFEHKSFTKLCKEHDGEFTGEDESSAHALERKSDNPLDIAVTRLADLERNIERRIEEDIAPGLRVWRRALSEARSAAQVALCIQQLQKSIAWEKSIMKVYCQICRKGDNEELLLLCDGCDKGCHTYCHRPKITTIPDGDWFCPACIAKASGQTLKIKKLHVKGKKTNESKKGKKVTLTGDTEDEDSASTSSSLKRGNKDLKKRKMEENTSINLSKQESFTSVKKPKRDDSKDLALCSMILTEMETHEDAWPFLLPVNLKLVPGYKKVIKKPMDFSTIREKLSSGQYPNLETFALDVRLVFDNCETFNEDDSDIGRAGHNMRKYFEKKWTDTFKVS
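BAZ2B (50 nM) with biotin-H3(5-23)K14Ac peptide (50 nM) in PBS pH 7.4, 0.01% Tween-20, preformed 30 min, then compound 30 min at room temperature; top concentration 110uM. AlphaScreen streptavidin donor/nickel chelate acceptor beads (10 ug/mL final), 20 min dark, signal read.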
HP1b binding inh: HTS for Inhibitors of HP1-beta Chromodomain Interactions with Methylated Histone Tails; Chromobox protein homolog 1 (Homo sapiens), P83916; AlphaScreen HP1-beta / biotin-H3K9me3 peptide binding; Potency, µM (highest dose often 114 µM), for inactives: at the highest dose activity change, negative = inhibition, actives largely listed as inhibitors; actives 0.56% (n = 390,000); AID 540317, 2011; also: potency is read from the fitted curve at half-maximal effect; nearly all actives have a fitted effect of over 70% in size
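HP1-beta protein (50 nM final) preincubated 30 min at room temperature with biotinylated H3(1-18)K9me3 peptide (50 nM) in PBS pH 7.4, 0.01% Tween-20, then compound added for 30 min. AlphaScreen streptavidin donor/nickel chelate acceptor beads (10 ug/mL final), 30 min dark, luminescence read.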
The depositor's hits bear a star; [ ] = another dose, or the depositor's remark. Unless noted, calls follow the shape of the dose curve; as a rule, active = well fitted inhibition curve with a large enough effect; inconclusive = small, poorly fitted or top-dose-only effect; inactive = no such curve, though single readings can be large or run the other way.

`CN(C)CC(C)(C)CNC(=O)C1CCN(CCCc2ccccc2)CC1` gave CtBP-E1A inh 5, JMJD2A Tudor 56µM*, Six1-Eya2 blk 4, G9a inh inconclusive, BAZ2B inh -10% and HP1b binding inh -15%.
CCn1ncc(NC(=S)Nc2ccc(OC)c(OC)c2)c1C(N)=O was read as CtBP-E1A inh 0, JMJD2A Tudor inconclusive, Six1-Eya2 blk -24, G9a inh 45µM*, BAZ2B inh 79µM* and HP1b binding inh 0%.
For CCOC(=S)N/C(=N\S(C)(=O)=O)c1ccccc1 the results were CtBP-E1A inh -12, JMJD2A Tudor -11%[11.4 µM], Six1-Eya2 blk 4, G9a inh 16µM*, BAZ2B inh -19% and HP1b binding inh 19%.
`CC1CCCC(NC(=O)COC(=O)Cc2cn3ccsc3n2)C1C` (configuration not stated) gave CtBP-E1A inh 1, JMJD2A Tudor -21%, Six1-Eya2 blk 3, G9a inh 50µM*, BAZ2B inh 2% and HP1b binding inh 9%.
Screening CCc1ccc(NC(=O)CCc2c(C)nn(-c3ccc(N4CCCC4)nn3)c2C)cc1 returned JMJD2A Tudor -27%, G9a inh 14%[59 µM], BAZ2B inh -39% and HP1b binding inh 31%.
Screening O=S(=O)(NCC(Nc1ccccc1)c1ccccc1)c1ccc(Cl)cc1 (configuration not stated) returned CtBP-E1A inh -15, JMJD2A Tudor -21%, Six1-Eya2 blk -10, G9a inh -43%[59 µM], BAZ2B inh -9% and HP1b binding inh 10%.
`O=C(NC(=S)Nc1ccc2ncccc2c1)c1ccccc1` gave CtBP-E1A inh 5, JMJD2A Tudor inconclusive, Six1-Eya2 blk 8, G9a inh 56µM*, BAZ2B inh inconclusive and HP1b binding inh 5%.
For O=C(NNc1ccccc1F)c1ccccc1 the results were CtBP-E1A inh 7, JMJD2A Tudor -11%, Six1-Eya2 blk 5, G9a inh 28µM*, BAZ2B inh 2% and HP1b binding inh 40%.
Screening Oc1ccc(-c2csc(Nc3ncccn3)n2)cc1O returned CtBP-E1A inh inconclusive, JMJD2A Tudor 28µM*, Six1-Eya2 blk -14, G9a inh 2.2µM* and HP1b binding inh 71µM*.
CCCCn1c(N)c(N(CCOC)C(=O)CSCc2ccc(C)cc2)c(=O)[nH]c1=O was read as CtBP-E1A inh 18, JMJD2A Tudor -11%, Six1-Eya2 blk -4, G9a inh 45µM*, BAZ2B inh 6% and HP1b binding inh 46%.
For COc1cc(CNc2ccc(N3CCN(C(C)=O)CC3)cc2)ccc1OCc1ccc(F)cc1 the results were CtBP-E1A inh inconclusive, JMJD2A Tudor inconclusive, Six1-Eya2 blk inconclusive, G9a inh 4µM*, BAZ2B inh 22µM* and HP1b binding inh inconclusive.
For C#CCOCCOCCOCCNc1nc(N2CCN(C(=O)[C@H](CCCCN)n3cc(C(N)CO)nn3)CC2)nc(N2CCN(C(=O)[C@H](CCC(=O)O)n3cc(C(N)CC(C)C)nn3)CC2)n1 (some centres not stated) the results were G9a inh inconclusive and BAZ2B inh 20µM*.
`CCOC(=O)c1[nH]c2ccccc2c1NC(=O)c1ccc(C)c(C)c1` gave JMJD2A Tudor -11%, G9a inh inconclusive, BAZ2B inh -1% and HP1b binding inh 30%.
Screening Cc1ccccc1-c1nn2c(=O)cc(CN3CCN(C(=O)/C=C/c4ccccc4)CC3)nc2s1 returned JMJD2A Tudor -14%, G9a inh inconclusive, BAZ2B inh -8% and HP1b binding inh 1%[57 µM].
`CCOC(=O)c1ccc(NC(=O)CSc2nccn2Cc2ccc(OC)cc2)cc1` gave JMJD2A Tudor inconclusive, G9a inh inconclusive, BAZ2B inh inconclusive and HP1b binding inh -7%[57 µM].
For CC(=O)c1ccc(NC(=O)CC(NCCC2=CCCCC2)C(=O)O)cc1 (configuration not stated) the results were CtBP-E1A inh 6, JMJD2A Tudor 13µM*, Six1-Eya2 blk 7, G9a inh inconclusive, BAZ2B inh -6% and HP1b binding inh -15%.
`CC(Sc1nnc(-c2cccnc2)n1N)C(=O)NCCC1=CCCCC1` (configuration not stated) gave CtBP-E1A inh -4, JMJD2A Tudor -12%, Six1-Eya2 blk 9, G9a inh 56µM*, BAZ2B inh 7% and HP1b binding inh 8%.
For Cc1cc(-c2nc3ccccc3c(=O)o2)ccc1[N+](=O)[O-] the results were CtBP-E1A inh 3, JMJD2A Tudor -15%, Six1-Eya2 blk 4, G9a inh -28%, BAZ2B inh -17% and HP1b binding inh 12%.
For Cc1nnc(C)n1/N=C/c1c(O)ccc2ccccc12 the results were JMJD2A Tudor 8.9µM*, Six1-Eya2 blk -2, G9a inh 7%[2.33 µM], BAZ2B inh inconclusive and HP1b binding inh 37%.
For O=C(N/N=C/c1ccccn1)c1ccc(Cl)c(Cl)c1 the results were BAZ2B inh -1%.
`CCOC(=O)COn1c(=O)c(-c2ccc(OC)c(OC)c2)[n+]([O-])c2ccccc21` gave G9a inh 22µM* and BAZ2B inh -1%.
Cc1ccc(Cl)cc1Nc1nc2ccccc2n2c(C)nnc12 was read as JMJD2A Tudor 7%, G9a inh 22%[59 µM], BAZ2B inh 5% and HP1b binding inh 63%.

From PubChem BioAssay
